The target in experiment [1] is POU1 (OCT1 POU domain) (human, UniProt P14859 260-458). The experiment is described as follows: EMSA-SELEX-seq; no BOB1; 20 mM Tris-HCl pH 7.6, 140 mM NaCl, 10% glycerol, 0.5 mM EDTA, 0.05% Triton X-100, 0.1 mg/mL BSA, 0.1 mg/mL poly(dI-dC), 5 mM DTT, room temperature, 20 min; high values mean tight binding. As to conditions: protein: recombinant; dsDNA, one strand shown. Put shortly: (§1)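 Binding preference is reported as the percentage of sequenced 8-mers that match a motif pattern. Tagged POU-domain proteins were made in E. coli BL21, purified under denaturing conditions and renatured. A 30 ng portion was combined with 300 ng of a PCR-amplified double-stranded random 35-nt library, with or without 28 ng coactivator protein, in 20 μL Tris–HCl pH 7.6 binding buffer for 20 min at RT. Complex bands were excised from native 6% PAGE, eluted and PCR-amplified over four rounds before Illumina sequencing.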
Chain of POU1 (OCT1 POU domain) (P14859 260-458): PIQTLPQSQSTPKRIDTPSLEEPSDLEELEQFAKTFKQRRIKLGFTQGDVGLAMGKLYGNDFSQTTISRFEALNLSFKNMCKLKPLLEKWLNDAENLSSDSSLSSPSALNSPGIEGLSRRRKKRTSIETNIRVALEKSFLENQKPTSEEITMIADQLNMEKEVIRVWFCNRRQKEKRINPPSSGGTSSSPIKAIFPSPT
For orientation: Mobility shift assays separate free from complexed probe on a gel.

For experiment [2], the target named is T1, POU2 (OCT2 POU domain) (human, UniProt P09086 175-386).
T1 sequence: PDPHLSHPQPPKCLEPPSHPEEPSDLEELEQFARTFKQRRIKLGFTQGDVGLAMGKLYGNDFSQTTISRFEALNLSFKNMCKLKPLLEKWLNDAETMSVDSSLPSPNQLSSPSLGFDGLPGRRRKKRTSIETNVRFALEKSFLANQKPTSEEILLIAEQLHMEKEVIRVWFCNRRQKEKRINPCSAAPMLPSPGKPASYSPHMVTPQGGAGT
The experiment is described as above. The settings on record: protein: recombinant; dsDNA, one strand shown. The essentials: as §1

The target of experiment [3] is POU1 (OCT1 POU domain);BOB1 (OBF1, OCA-B) (human;human, UniProt P14859;Q16633 260-458;1-256, |). The experiment is described as follows: EMSA-SELEX-seq; with BOB1 (ternary complex band); 20 mM Tris-HCl pH 7.6, 140 mM NaCl, 10% glycerol, 0.5 mM EDTA, 0.05% Triton X-100, 0.1 mg/mL BSA, 0.1 mg/mL poly(dI-dC), 5 mM DTT, room temperature, 20 min; high values mean tight binding. The settings on record: protein: recombinant;recombinant; copies: 1;1; dsDNA, one strand shown. The essentials:
as §1

In experiment [4] the target is T2, POU2 (OCT2 POU domain);BOB1 (OBF1, OCA-B) (human;human, UniProt P09086;Q16633 175-386;1-256, |).
T2 sequence 1: T1 sequence
T2 sequence 2: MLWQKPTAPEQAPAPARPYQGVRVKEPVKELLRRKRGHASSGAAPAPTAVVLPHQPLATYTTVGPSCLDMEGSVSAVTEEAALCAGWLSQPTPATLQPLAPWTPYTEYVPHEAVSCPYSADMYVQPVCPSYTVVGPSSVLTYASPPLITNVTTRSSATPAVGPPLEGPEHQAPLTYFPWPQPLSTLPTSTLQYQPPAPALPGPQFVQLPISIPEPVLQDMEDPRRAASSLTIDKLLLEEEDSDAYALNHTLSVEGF
The experiment is described as above. As to conditions: protein: recombinant;recombinant; copies: 1;1; dsDNA, one strand shown. The essentials: as §1

AACTAAAT: the binding signal in experiment [1] was 0.0778 % of ANNNNAAN 8-mers; in experiment [2], 0.0811 % of ANNNNAAN 8-mers; in experiment [3], 0.0667 % of ANNNNAAN 8-mers; in experiment [4], 0.0594 % of ANNNNAAN 8-mers.
Taken in the same sequence, the figures for ATTTTAAA were 0.198 % of ANNNNAAN 8-mers, 0.204 % of ANNNNAAN 8-mers, 0.126 % of ANNNNAAN 8-mers and 0.103 % of ANNNNAAN 8-mers.
Taken in the same sequence, the figures for AAGATAAC were 0.0248 % of ANNNNAAN 8-mers, 0.0334 % of ANNNNAAN 8-mers, 0.0285 % of ANNNNAAN 8-mers and 0.0388 % of ANNNNAAN 8-mers.
As for AAACGAAG, the binding signal was 0.045 % of ANNNNAAN 8-mers in experiment [1], 0.0483 % of ANNNNAAN 8-mers in experiment [2], 0.0589 % of ANNNNAAN 8-mers in experiment [3] and 0.0528 % of ANNNNAAN 8-mers in experiment [4].
Take ATAGGAAA: the binding signal in experiment [1] is 0.131 % of ANNNNAAN 8-mers; in experiment [2] it was 0.112 % of ANNNNAAN 8-mers; in experiment [3], 0.213 % of ANNNNAAN 8-mers; in experiment [4], 0.146 % of ANNNNAAN 8-mers.
For ATTAGAAA the same measures were 0.0995 % of ANNNNAAN 8-mers, 0.106 % of ANNNNAAN 8-mers, 0.0738 % of ANNNNAAN 8-mers and 0.0892 % of ANNNNAAN 8-mers.
Taken in the same sequence, the figures for AATTGAAG were 0.069 % of ANNNNAAN 8-mers, 0.0725 % of ANNNNAAN 8-mers, 0.0624 % of ANNNNAAN 8-mers and 0.052 % of ANNNNAAN 8-mers.
Taken in the same sequence, the figures for AAAAAAAG were 0.0923 % of ANNNNAAN 8-mers, 0.0938 % of ANNNNAAN 8-mers, 0.111 % of ANNNNAAN 8-mers and 0.0842 % of ANNNNAAN 8-mers.
Regarding AACGGAAG, the binding signal was 0.0168 % of ANNNNAAN 8-mers in experiment [1], 0.0259 % of ANNNNAAN 8-mers in experiment [2], 0.0164 % of ANNNNAAN 8-mers in experiment [3] and 0.0206 % of ANNNNAAN 8-mers in experiment [4].
Taken in the same sequence, the figures for ATCAAAAG were 0.045 % of ANNNNAAN 8-mers, 0.0414 % of ANNNNAAN 8-mers, 0.0581 % of ANNNNAAN 8-mers and 0.0388 % of ANNNNAAN 8-mers.
For AAATTAAA, the binding signal is 0.328 % of ANNNNAAN 8-mers in experiment [1], 0.349 % of ANNNNAAN 8-mers in experiment [2], 0.213 % of ANNNNAAN 8-mers in experiment [3] and 0.217 % of ANNNNAAN 8-mers in experiment [4].
Taken in the same sequence, the figures for AGTACAAG were 0.029 % of ANNNNAAN 8-mers, 0.0253 % of ANNNNAAN 8-mers, 0.0359 % of ANNNNAAN 8-mers and 0.0297 % of ANNNNAAN 8-mers.
With ACCAAAAG, the binding signal is 0.0236 % of ANNNNAAN 8-mers in experiment [1], 0.0196 % of ANNNNAAN 8-mers in experiment [2], 0.0273 % of ANNNNAAN 8-mers in experiment [3] and 0.019 % of ANNNNAAN 8-mers in experiment [4].
For AAGCCAAG the same measures were 0.0271 % of ANNNNAAN 8-mers, 0.0184 % of ANNNNAAN 8-mers, 0.0168 % of ANNNNAAN 8-mers and 0.019 % of ANNNNAAN 8-mers.
For the sequence AACACAAG, the binding signal in experiment [1] is 0.0194 % of ANNNNAAN 8-mers; in experiment [2], 0.0253 % of ANNNNAAN 8-mers; in experiment [3], 0.0219 % of ANNNNAAN 8-mers; in experiment [4], 0.0206 % of ANNNNAAN 8-mers.
As for ATATAAAT, the binding signal in experiment [1] was 0.16 % of ANNNNAAN 8-mers; in experiment [2], 0.222 % of ANNNNAAN 8-mers; in experiment [3] it was 0.108 % of ANNNNAAN 8-mers; in experiment [4] it was 0.116 % of ANNNNAAN 8-mers.
For AGTAGAAA the same measures were 0.0511 % of ANNNNAAN 8-mers, 0.0708 % of ANNNNAAN 8-mers, 0.0464 % of ANNNNAAN 8-mers and 0.052 % of ANNNNAAN 8-mers.
Taken in the same sequence, the figures for AATCCAAG were 0.0324 % of ANNNNAAN 8-mers, 0.0339 % of ANNNNAAN 8-mers, 0.0425 % of ANNNNAAN 8-mers and 0.0371 % of ANNNNAAN 8-mers.
As to ATAAGAAA, the binding signal was 0.1 % of ANNNNAAN 8-mers in experiment [1], 0.0955 % of ANNNNAAN 8-mers in experiment [2], 0.118 % of ANNNNAAN 8-mers in experiment [3] and 0.0826 % of ANNNNAAN 8-mers in experiment [4].
Taken in the same sequence, the figures for ACTCTAAT were 0.0488 % of ANNNNAAN 8-mers, 0.0604 % of ANNNNAAN 8-mers, 0.0316 % of ANNNNAAN 8-mers and 0.0405 % of ANNNNAAN 8-mers.
As for AGGGCAAA, the binding signal in experiment [1] was 0.0568 % of ANNNNAAN 8-mers; in experiment [2], 0.0466 % of ANNNNAAN 8-mers; in experiment [3], 0.0675 % of ANNNNAAN 8-mers; in experiment [4], 0.0462 % of ANNNNAAN 8-mers.
Taken in the same sequence, the figures for ACAAAAAA were 0.0656 % of ANNNNAAN 8-mers, 0.0621 % of ANNNNAAN 8-mers, 0.0808 % of ANNNNAAN 8-mers and 0.0528 % of ANNNNAAN 8-mers.
Taken in the same sequence, the figures for AGACGAAT were 0.0461 % of ANNNNAAN 8-mers, 0.0581 % of ANNNNAAN 8-mers, 0.0418 % of ANNNNAAN 8-mers and 0.0479 % of ANNNNAAN 8-mers.
For AGGGGAAT the same measures were 0.11 % of ANNNNAAN 8-mers, 0.121 % of ANNNNAAN 8-mers, 0.089 % of ANNNNAAN 8-mers and 0.11 % of ANNNNAAN 8-mers.

Source of the values: article PMC10812921, “Transcriptional Coactivator BOB1 (OBF1, OCA-B) Modulates the Specificity of DNA Recognition by the POU-Domain Factors OCT1 and OCT2 in a Monomeric Configuration”.
